One assay concerns GSK3B.
Turning to `COc1ccc2c(-c3ccnc(Nc4cccc(OC(F)(F)F)c4)n3)cnn2n1` [GW810372X], the Kinases covered entry is on record as “GSK3B”.
The same measure, in the same setting: then `COc1ccc(CSc2nnc(-c3ccc4ncsc4c3)o2)cc1C(F)(F)F` [TPKI-91], with “GSK3B”.
With `O=C(Nc1n[nH]c2nc(-c3ccc(O)cc3)c(Br)cc12)C1CC1` [SB-725317], the Kinases covered entry is reported as “GSK3B”.
Still for that read-out and setting: the entry for `Cc1nnc(-c2ccc3occ(-c4ccc(S(C)=O)cc4)c3c2)[nH]1` (centres unmarked) [TPKI-85] is “GSK3B”; for `COc1cc(C=NNc2ncnc3c2cnn3-c2ccccc2)ccc1O` [GW513184X] it is “GSK3B”; for `CCC(NN(C)C)=C1C(=O)Nc2ccc(C(C)=O)cc21` [BI00036838] it is “GSK3B”.

Another assay concerns IGF1R.
Take `CN(C)C/C=C/C(=O)Nc1ccc(C(=O)Nc2cccc(Nc3ncc(Cl)c(-c4c[nH]c5ccccc45)n3)c2)cc1` [THZ1]: the Kinases covered entry was “IGF1R”.
Still for that read-out and setting: then `CCc1cc(Nc2nccc(-c3c(-c4ccc(OC)c(C(=O)Nc5c(F)cccc5F)c4)nc4ccccn34)n2)c(OC)cc1N1CCC(N2CCN(S(C)(=O)=O)CC2)CC1` [GSK1904529], with “IGF1R”; and `CNC(=O)c1c(F)cccc1Nc1nc(Nc2cc3c(cc2OC)CCN3C(=O)CN(C)C)nc2[nH]ccc12` [GSK1838705], with “IGF1R”; and `COc1cc(C)c(N(C)C(=O)CN(C)C)cc1Nc1nc(Nc2cccc(F)c2C(N)=O)c2cc[nH]c2n1` [GSK2219385], with “IGF1R”.
Regarding `COc1cc(N2CCN(C(C)C)CC2)ccc1Nc1nc(Nc2ccc(F)cc2C(=O)NC[C@@H](O)CO)c2cc[nH]c2n1` [GSK1392956A], the Kinases covered result is “IGF1R”.

Source of the values: article PMC7826789 (International Journal of Molecular Sciences, 2021).
